Laboratory results taken from PubChem BioAssay (NCI).
The panel holds about 83,000 compounds, 20% with a hit somewhere; the sample as a whole holds those more often.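 Interpretation: 100, growth as untreated; towards 0, rising growth inhibition; 0, no net growth; 0 to -100, cell death. Compounds scoring below 10 were considered active.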 A number with no mark means an inactive call. The source made the active and inactive calls.

Tested on: SK-MEL-28 melanoma
Test: NCI-60 one-dose screen, 48 h (100 = growth as untreated, 0 = no growth, -100 = all killed)
Conditions: 10 µM unless noted

SMILES | growth
COc1cc(/C=C/C(=O)c2ccc(Nc3ncnc4ccccc34)cc2)cc(OC)c1 | 86.3%
COc1ccc(C(=O)c2cc3c(N)c(C(=O)Nc4cccc(OC)c4)sc3nc2C)cc1 | 56.7%
CCC(C)N(CCNc1cc(OC)cc2cccnc12)CCC(C)C (stereo unspecified) | 99.7%
S=c1[nH]cccc1-c1nnc2n1Nc1nc3ccccc3cc1CS2 | 111%
NC(=O)C1(N2CCCCC2)CCN(CCCC(=O)c2ccc(F)cc2)CC1 | 51.7%
O=S(=O)(c1cccc(NC2=Nc3cccc4cccc2c34)c1)N1CCCC1 | 81.4%
OC1(c2ccc(Cl)c(C(F)(F)F)c2)CCN(CCCC(c2ccc(F)cc2)c2ccc(F)cc2)CC1 | -94.4% (active)
O=c1[nH]nc(-c2ccc(Br)cc2)cc1Cc1ccc(O)cc1 | 104%
N/C(=N\N=C\c1cc2ccccc2s1)N/N=C/c1cc2ccccc2s1 | 106%
COc1ccc(C(=O)c2cc3c(N)c(C(=O)Nc4ccc(Br)cc4)sc3nc2C)cc1 | 86.4%
CC1=NNC(=O)C1CCC(=O)N/N=C(\C)c1ccc2ccccc2c1 (stereo unspecified) | 109%
O=C(O)c1cn(C2CC2)c2cc(N3CCN(C(=O)C[n+]4cccc5ccccc54)CC3)c(F)cc2c1=O | 56.8%
COc1ccc(Cn2nc(-c3ccccc3)c3c2CCc2cnoc2-3)cc1 | 84.8%
O=C(O)CNC(=O)CN1C(=O)c2ccccc2C1=O | 103%
O=C1CCCCCCCCC(O)C(O)CCCC(c2cccs2)O1 (stereo unspecified) | 123%
CC1CCN(C(=O)OCc2nc3nc(Cl)nc(N4CCOCC4)c3[nH]2)CC1 | -86.4% (active)
COc1cc(C2CC(c3cccc(Nc4ccncc4)c3)=NN2c2cc(Cl)cc(Cl)c2)cc(OC)c1OC (stereo unspecified) | -78.5% (active)
COC(=O)Nc1ccc(NC(=O)OC)cc1 | 116%
COc1ccc(C(=O)c2cc3c(N)c(C(=O)Nc4cccc(Cl)c4C)sc3nc2C)cc1 | 63.3%

SMILES | growth
COc1ccc(-c2nc(SC)nc(N3CCOCC3)c2C#N)cc1 | 106%
CC(=O)NCCCS(=O)(=O)O | 107%
Cn1c(COC(=O)NCCN2CCOCC2)nc2c(N3CCOCC3)nc(-c3ccccc3)nc21 | -97.6% (active)
CC(C)Sc1nc(NN)c(C#N)c(-c2ccccc2)n1 | 90.4%
COc1ccc(-c2nc(SCC(C)C)nc(N/N=C(/C)c3ccc(OC)c(OC)c3)c2C#N)cc1 | 84.5%
COc1cc2nnn3c4ncccc4c(N=O)c3c2cc1OC | 81.4%
COc1ccccc1-c1c(-c2ccc(Cl)cc2)c2cc3c(cc2[nH]c1=O)OCCO3 | 90.4%
O=S(=O)(NCCNc1nccc(-c2c(-c3ccc(F)c(O)c3)nc3sccn23)n1)c1ccccc1 | 16.8%
CC(C)(O)C1CCCN1C(=O)c1ccccc1I (stereo unspecified) | 105%
O=C(OCc1nc2nc(Cl)nc(N3CCOCC3)c2[nH]1)n1ccnc1 | -36.5% (active)
Cc1c([N+](=O)[O-])cc(C(C)(C)C)cc1[N+](=O)[O-] | 99.2%
O=C(N/N=C/c1ccc(F)cc1)c1ccccc1Nc1cccc(C(F)(F)F)c1 | 91.2%
COc1cccc(/C=C2\COc3ccc(-c4ccccc4)cc3C2=O)c1 | -36.5% (active)
CN1CCN(c2cc(F)c(NC3=C(Cl)C(=O)c4ncccc4C3=O)c(F)c2)CC1 | -55.1% (active)
Cc1cc(NC(=O)c2cnc(N3CCN(CCOCCOCCOCCOCCC(=O)N[C@H](C(=O)N4C[C@H](O)C[C@H]4C(=O)N[C@@H](C)c4ccc(-c5scnc5C)cc4)C(C)(C)C)CC3)cn2)c2ncccc2c1 | -75.1% (active)
COc1ccc(-c2ncc(-c3ccccc3)[nH]2)cc1OC | 105%
O=C(CN1CCOCC1)Nc1ccc2ncnc(Nc3ccc(Oc4cccc(F)c4)c(Cl)c3)c2c1 | 83%
O=C1Nc2c(ccc(Cl)c2Cl)/C1=C/c1ccc(F)cc1 | 115%
COc1ccc(-c2nc(N/N=C/c3c[nH]c4ccccc34)nc(N3CCOCC3)c2C#N)cc1 | 41.3%

Tested on: SK-MEL-2 melanoma
Test: as above
Conditions: 10 µM unless noted

SMILES | growth
COc1cc(/C=C/C(=O)c2ccc(Nc3ncnc4ccccc34)cc2)cc(OC)c1 | 112%
COc1ccc(C(=O)c2cc3c(N)c(C(=O)Nc4cccc(OC)c4)sc3nc2C)cc1 | 27.9%
CCC(C)N(CCNc1cc(OC)cc2cccnc12)CCC(C)C (stereo unspecified) | 90%
S=c1[nH]cccc1-c1nnc2n1Nc1nc3ccccc3cc1CS2 | 104%
NC(=O)C1(N2CCCCC2)CCN(CCCC(=O)c2ccc(F)cc2)CC1 | 13.9%
O=S(=O)(c1cccc(NC2=Nc3cccc4cccc2c34)c1)N1CCCC1 | 75.2%
OC1(c2ccc(Cl)c(C(F)(F)F)c2)CCN(CCCC(c2ccc(F)cc2)c2ccc(F)cc2)CC1 | -77.2% (active)
O=c1[nH]nc(-c2ccc(Br)cc2)cc1Cc1ccc(O)cc1 | 107%
N/C(=N\N=C\c1cc2ccccc2s1)N/N=C/c1cc2ccccc2s1 | 109%
COc1ccc(C(=O)c2cc3c(N)c(C(=O)Nc4ccc(Br)cc4)sc3nc2C)cc1 | 74.4%
CC1=NNC(=O)C1CCC(=O)N/N=C(\C)c1ccc2ccccc2c1 (stereo unspecified) | 102%
O=C(O)c1cn(C2CC2)c2cc(N3CCN(C(=O)C[n+]4cccc5ccccc54)CC3)c(F)cc2c1=O | 72.5%
COc1ccc(Cn2nc(-c3ccccc3)c3c2CCc2cnoc2-3)cc1 | 111%
O=C(O)CNC(=O)CN1C(=O)c2ccccc2C1=O | 114%
O=C1CCCCCCCCC(O)C(O)CCCC(c2cccs2)O1 (stereo unspecified) | 120%
CC1CCN(C(=O)OCc2nc3nc(Cl)nc(N4CCOCC4)c3[nH]2)CC1 | -92% (active)
COc1cc(C2CC(c3cccc(Nc4ccncc4)c3)=NN2c2cc(Cl)cc(Cl)c2)cc(OC)c1OC (stereo unspecified) | 71.4%
COC(=O)Nc1ccc(NC(=O)OC)cc1 | 88.5%
COc1ccc(C(=O)c2cc3c(N)c(C(=O)Nc4cccc(Cl)c4C)sc3nc2C)cc1 | 36.9%

SMILES | growth
COc1ccc(-c2nc(SC)nc(N3CCOCC3)c2C#N)cc1 | 101%
CC(=O)NCCCS(=O)(=O)O | 101%
Cn1c(COC(=O)NCCN2CCOCC2)nc2c(N3CCOCC3)nc(-c3ccccc3)nc21 | -59.8% (active)
CC(C)Sc1nc(NN)c(C#N)c(-c2ccccc2)n1 | 109%
COc1ccc(-c2nc(SCC(C)C)nc(N/N=C(/C)c3ccc(OC)c(OC)c3)c2C#N)cc1 | 103%
COc1cc2nnn3c4ncccc4c(N=O)c3c2cc1OC | 101%
COc1ccccc1-c1c(-c2ccc(Cl)cc2)c2cc3c(cc2[nH]c1=O)OCCO3 | 80.5%
O=S(=O)(NCCNc1nccc(-c2c(-c3ccc(F)c(O)c3)nc3sccn23)n1)c1ccccc1 | 12.7%
CC(C)(O)C1CCCN1C(=O)c1ccccc1I (stereo unspecified) | 132%
O=C(OCc1nc2nc(Cl)nc(N3CCOCC3)c2[nH]1)n1ccnc1 | -67.1% (active)
Cc1c([N+](=O)[O-])cc(C(C)(C)C)cc1[N+](=O)[O-] | 71.5%
O=C(N/N=C/c1ccc(F)cc1)c1ccccc1Nc1cccc(C(F)(F)F)c1 | 114%
COc1cccc(/C=C2\COc3ccc(-c4ccccc4)cc3C2=O)c1 | -46.4% (active)
CN1CCN(c2cc(F)c(NC3=C(Cl)C(=O)c4ncccc4C3=O)c(F)c2)CC1 | -49.6% (active)
Cc1cc(NC(=O)c2cnc(N3CCN(CCOCCOCCOCCOCCC(=O)N[C@H](C(=O)N4C[C@H](O)C[C@H]4C(=O)N[C@@H](C)c4ccc(-c5scnc5C)cc4)C(C)(C)C)CC3)cn2)c2ncccc2c1 | -17.8% (active)
COc1ccc(-c2ncc(-c3ccccc3)[nH]2)cc1OC | 118%
O=C(CN1CCOCC1)Nc1ccc2ncnc(Nc3ccc(Oc4cccc(F)c4)c(Cl)c3)c2c1 | 93.6%
O=C1Nc2c(ccc(Cl)c2Cl)/C1=C/c1ccc(F)cc1 | 5.62% (active)
COc1ccc(-c2nc(N/N=C/c3c[nH]c4ccccc34)nc(N3CCOCC3)c2C#N)cc1 | 97.8%
